Assay results taken from PubChem BioAssay (Tox21).
Several values for one entry are separate records, joined by “and”; a condition that tells them apart may be missing. Identical values can stand only once. Unmarked numbers belong to inactive results. Inconclusive results are not listed. Entries that show only a call come without a potency. Activity calls are given as the source filed them. Unless noted, calls come from the whole dose curve; as a rule, active = well fitted curve in the direction sought with a large enough effect in the repeat runs; inconclusive = weak or mixed curves; inactive = no such curve, though single readings can be large; an effect the other way counts as inactive or inconclusive.

Key:
[1] = qHTS assay to identify small molecule antagonists of the estrogen receptor alpha (ER-alpha) signaling pathway using the BG1 cell line in the presence of 0.1 nM 17-beta-estradiol - cell viability counter screen (AID 1259241); note: nearly all actives have a fitted effect of over 40% in size
How it was run: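 Estradiol-stimulated (0.1 nM) VM7Luc4E2 cells exposed to compounds 22 hr; viability measured by fluorescence of cleaved CellTiter-Fluor substrate after 30 min.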

[2] = qHTS assay to identify small molecule antagonists of the androgen receptor (AR) signaling pathway using the MDA cell line in the presence of 0.5 nM R1881 - cell viability counter screen (AID 1259242); note: nearly all actives have a fitted effect of over 45% in size
How it was run: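 R1881 at 0.5 nM final stimulated MDA-kb2 cells during 16 hr compound treatment at 37C. Cytotoxicity read: CellTiter-Fluor fluorescence after 30 min.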

[3] = target: Androgen receptor (Homo sapiens) (UniProt P10275); test: qHTS assay to identify small molecule antagonists of the androgen receptor (AR) signaling pathway using the MDA cell line in the presence of 0.5 nM R1881 (AID 1259243); note: nearly all actives have a fitted effect of over 50% in size
Chain of Androgen receptor (Homo sapiens) (P10275 whole entry, looked up): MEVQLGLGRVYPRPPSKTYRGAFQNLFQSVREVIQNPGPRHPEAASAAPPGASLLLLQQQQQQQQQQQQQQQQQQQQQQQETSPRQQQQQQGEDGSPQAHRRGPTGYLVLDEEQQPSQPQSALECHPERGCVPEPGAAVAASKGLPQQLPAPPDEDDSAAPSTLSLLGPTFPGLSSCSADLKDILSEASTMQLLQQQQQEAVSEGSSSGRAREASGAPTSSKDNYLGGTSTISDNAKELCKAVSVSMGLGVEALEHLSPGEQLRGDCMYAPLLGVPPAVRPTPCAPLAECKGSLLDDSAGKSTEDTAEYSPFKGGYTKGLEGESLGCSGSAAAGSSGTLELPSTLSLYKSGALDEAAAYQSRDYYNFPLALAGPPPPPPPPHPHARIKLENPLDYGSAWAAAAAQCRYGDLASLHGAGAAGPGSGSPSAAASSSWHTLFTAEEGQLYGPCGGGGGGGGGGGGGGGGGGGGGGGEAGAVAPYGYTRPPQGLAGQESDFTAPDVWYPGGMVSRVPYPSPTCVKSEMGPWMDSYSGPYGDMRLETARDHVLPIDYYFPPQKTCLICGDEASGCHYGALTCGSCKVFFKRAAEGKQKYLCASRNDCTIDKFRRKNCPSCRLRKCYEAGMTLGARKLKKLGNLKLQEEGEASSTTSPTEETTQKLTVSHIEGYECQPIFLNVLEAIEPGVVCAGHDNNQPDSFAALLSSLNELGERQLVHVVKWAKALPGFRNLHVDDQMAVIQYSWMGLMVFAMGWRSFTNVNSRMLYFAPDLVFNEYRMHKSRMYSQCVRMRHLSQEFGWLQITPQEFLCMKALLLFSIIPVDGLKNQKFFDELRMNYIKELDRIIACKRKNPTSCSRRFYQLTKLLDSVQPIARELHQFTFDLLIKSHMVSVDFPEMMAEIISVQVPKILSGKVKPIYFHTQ
How it was run: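 We exposed MDA-kb2 cells to compounds under 0.5 nM R1881 stimulation for 16 hr at 37C and quantified MMTV-driven luciferase by luminescence.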

[4] = qHTS assay to identify small molecule HDAC inhibitors (AID 1259364); note: potency is the fitted concentration of half-maximal effect;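 note: wild-type HCT-116 cells with endogenous class I/II HDAC activity; nearly all actives have a fitted effect of over 45% in size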; for activity change, negative = inhibition: top concentration of the series differs between compounds
How it was run: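 Relative class I and II HDAC activity is taken from the luminogenic signal in HCT-116 cells, with compound exposure 2 hr and reagent development 30 min at room temperature.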

[5] = qHTS assay to identify small molecule HDAC inhibitors - cell viability counter screen (AID 1259365); note: series mostly up to about 92 µM; nearly all actives have a fitted effect of over 50% in size
How it was run: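 After overnight seeding at 1,500 cells per well, wild-type HCT-116 cultures took up compounds in DMSO for 2hr at 37 C. Viable cell content came from luminescence with CellTiter-Glo.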

[6] = qHTS assay to identify small molecule agonists of the sonic hedgehog signaling (Shh) pathway - cell viability counter screen (AID 1259366); note: nearly all actives have a fitted effect of over 50% in size
How it was run: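 Same-well cytotoxicity read. Gli1-Luc reporter 3T3 cells; compounds 24hr, 37C/5% CO2; CellTiter-Fluor fluorescence.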

[7] = qHTS assay to identify small molecule antagonists of the sonic hedgehog signaling (Shh) pathway - cell viability counter screen (AID 1259367); note: nearly all actives have a fitted effect of over 55% in size
How it was run: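 After a 4 hr settling period, 3T3 Gli1-Luc cells were treated with DMSO-dissolved chemicals and conditioned medium, kept 24 hr at 37C in 5% CO2, and assayed for viability by CellTiter-Fluor fluorescence following 1 hr reagent incubation.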

[8] = qHTS assay to identify small molecule agonists of the sonic hedgehog signaling (Shh) pathway (AID 1259368; calls by dose curve;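 note: NIH/3T3-derived 3T3Gli1-Luc cells carrying a stable Gli1-driven firefly luciferase reporter; series mostly up to about 92 µM; nearly all actives have a fitted effect of over 15% in size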)
How it was run: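 Mouse fibroblast (NIH/3T3) reporter cells with stably integrated Gli1-Luc were treated 24 hr with compound; firefly luciferase luminescence served as the read-out.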

[9] = target: Estrogen receptor (Homo sapiens) (UniProt P03372); test: qHTS assay to identify small molecule antagonists of the estrogen receptor alpha (ER-alpha) signaling pathway using the BG1 cell line in the presence of 0.1 nM 17-beta-estradiol (AID 1259244); note: nearly all actives have a fitted effect of over 50% in size
Chain of Estrogen receptor (Homo sapiens) (P03372 whole entry, looked up): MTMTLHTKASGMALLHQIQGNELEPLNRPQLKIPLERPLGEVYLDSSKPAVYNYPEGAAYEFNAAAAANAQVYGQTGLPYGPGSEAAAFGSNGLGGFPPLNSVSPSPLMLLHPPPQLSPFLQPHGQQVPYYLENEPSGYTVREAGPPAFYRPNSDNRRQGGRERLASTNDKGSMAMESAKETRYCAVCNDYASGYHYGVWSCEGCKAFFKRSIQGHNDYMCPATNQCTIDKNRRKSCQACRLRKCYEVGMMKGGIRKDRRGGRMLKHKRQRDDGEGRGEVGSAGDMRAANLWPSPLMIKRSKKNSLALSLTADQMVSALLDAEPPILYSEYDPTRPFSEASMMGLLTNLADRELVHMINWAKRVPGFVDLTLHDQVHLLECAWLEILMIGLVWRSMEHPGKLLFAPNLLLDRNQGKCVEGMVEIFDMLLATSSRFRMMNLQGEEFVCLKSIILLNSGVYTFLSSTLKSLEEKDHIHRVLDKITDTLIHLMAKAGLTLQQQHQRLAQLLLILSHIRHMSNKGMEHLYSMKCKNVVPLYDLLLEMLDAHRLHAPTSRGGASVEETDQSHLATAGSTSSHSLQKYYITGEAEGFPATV
How it was run: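 VM7Luc4E2; 4xERE-luciferase; 0.1 nM E2 final; 22 h co-incubation, 37C; ONE-Glo luminescence after 30 min at room temperature.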

[10] = qHTS assay to identify small molecule phospholipidosis (PLD) inducers (AID 1259344; active = well fitted curve in the direction sought with a large enough effect; an effect the other way counts as inactive or inconclusive)
How it was run: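 HepG2 cells grown on collagen I take up LipidTOX Red while exposed to compound for 24 h; after fixation they are imaged at 20x and pit metrics are extracted.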

CCN1CCCC1CNC(=O)c1cc(S(N)(=O)=O)ccc1OC (stereo unspecified)
outcome [1]: inactive | outcome [2]: inactive | Potency [3]: inactive | Potency [4]: inactive | outcome [5]: inactive | Potency [6]: inactive | outcome [7]: inactive | Potency [8]: inactive

Cc1c(F)cc2c(=O)c(C(=O)O)cn3c2c1CCC3C (stereo unspecified)
outcome [1]: inactive | outcome [2]: inactive | Potency [3]: inactive | outcome [9]: inactive | Potency [4]: inactive | outcome [5]: inactive | Potency [6]: inactive | outcome [7]: inactive | Potency [8]: inactive

Cc1ncc(CSSCc2cnc(C)c(O)c2CO)c(CO)c1O
outcome [1]: inactive | outcome [2]: inactive | Potency [3]: inactive | outcome [9]: inactive | Potency [10]: inactive | Potency [4]: inactive | outcome [5]: inactive | outcome [7]: inactive | Potency [8]: inactive

O=S(=O)(O)c1ccccc1O
outcome [1]: inactive | outcome [2]: inactive | Potency [3]: inactive | outcome [9]: inactive | Potency [4]: inactive | outcome [5]: inactive | Potency [8]: inactive

O=c1[nH]c(=O)n([C@H]2O[C@H](CO)[C@@H](O)[C@@H]2O)cc1/C=C\Br
outcome [1]: inactive | outcome [2]: inactive | Potency [3]: inactive | outcome [9]: inactive | outcome [5]: inactive | outcome [7]: inactive | Potency [8]: inactive

CC(C)CCCC(C)NCCC(C)C (stereo unspecified)
outcome [1]: inactive | outcome [2]: inactive | Potency [3]: inactive | outcome [9]: inactive | Potency [4]: inactive | outcome [5]: inactive | Potency [6]: inactive | outcome [7]: inactive | Potency [8]: inactive

NCC[C@H](O)C(=O)N[C@@H]1C[C@H](N)[C@@H](O[C@H]2O[C@H](CN)[C@@H](O)[C@H](O)[C@H]2O)[C@H](O)[C@H]1O[C@H]1O[C@H](CO)[C@@H](O)[C@H](N)[C@H]1O
activity change, negative = cytotoxicity [1]: 7.28% [at 0.349 µM] | viability change, negative = cytotoxic [2]: 0.273% [at 0.349 µM] | activity, negative = inhibition [3]: 0.695% [at 0.349 µM] | activity change, negative = inhibition [9]: 9.86% [at 0.349 µM] | Potency [10]: inactive | activity change, negative = inhibition [4]: 5.91% [at 0.349 µM] | activity change, negative = cytotoxicity [5]: 1.82% [at 0.349 µM] | viability change, negative = cytotoxic [6]: 2.12% [at 0.349 µM] | viability change, negative = cytotoxic [7]: 1.11% [at 0.349 µM] | activity change [8]: 0.203% [at 0.349 µM, active compounds read high]

CCCCCN(CCCCC)C(=O)C(CCC(=O)O)NC(=O)c1ccc(Cl)c(Cl)c1 (stereo unspecified)
outcome [1]: inactive | outcome [2]: inactive | Potency [3]: inactive | outcome [9]: inactive | Potency [10]: inactive | Potency [4]: inactive | outcome [5]: inactive | Potency [6]: inactive | outcome [7]: inactive | Potency [8]: inactive

CC1=CCC2C(C1)C2(C)C (stereo unspecified)
outcome [1]: inactive | outcome [2]: inactive | Potency [3]: inactive | outcome [9]: inactive | Potency [4]: inactive | outcome [5]: inactive | Potency [6]: inactive | outcome [7]: inactive | Potency [8]: inactive

NS(=O)(=O)c1cc2c(cc1C(F)(F)F)NC(Cc1ccccc1)NS2(=O)=O (stereo unspecified)
outcome [1]: inactive | outcome [2]: inactive | Potency [3]: inactive | Potency [10]: inactive | Potency [4]: inactive | outcome [5]: inactive | Potency [6]: inactive | Potency [8]: inactive

CCCC(=O)O[C@]1(C(=O)CCl)[C@@H](C)C[C@H]2[C@@H]3CCC4=CC(=O)C=C[C@]4(C)[C@@]3(F)C(=O)C[C@@]21C
outcome [1]: inactive | outcome [2]: inactive | Potency [3]: inactive | outcome [9]: inactive | Potency [10]: inactive | outcome [5]: inactive | Potency [6]: inactive | Potency [8]: inactive

O=C(O)/C=C/c1ccc(/C=C/C(=O)O)cc1
outcome [1]: inactive | outcome [2]: inactive | Potency [3]: inactive | Potency [4]: 1340 nM (active) | outcome [5]: inactive | Potency [6]: inactive | outcome [7]: inactive | Potency [8]: inactive

NC(N)=NS(=O)(=O)c1ccc(N)cc1
outcome [1]: inactive | outcome [2]: inactive | Potency [3]: inactive | outcome [9]: inactive | Potency [10]: inactive | Potency [4]: inactive | outcome [5]: inactive | Potency [6]: inactive | Potency [8]: inactive

NCCNC(=O)c1ccc(Cl)cn1
outcome [1]: inactive | outcome [2]: inactive | outcome [9]: inactive | Potency [10]: inactive | Potency [4]: inactive | outcome [5]: inactive | Potency [6]: inactive | outcome [7]: inactive | Potency [8]: inactive

NC(=O)c1ncn([C@@H]2O[C@H](CO)[C@@H](O)[C@H]2O)c1N
outcome [1]: inactive | outcome [2]: inactive | outcome [9]: inactive | Potency [10]: inactive | Potency [4]: inactive | outcome [5]: inactive | Potency [6]: inactive | outcome [7]: inactive | Potency [8]: inactive

COc1ccc(NC(C)=O)cc1
outcome [1]: inactive | outcome [2]: inactive | Potency [3]: inactive | Potency [4]: inactive | outcome [5]: inactive | Potency [6]: inactive | outcome [7]: inactive | Potency [8]: inactive

Nc1nc(F)nc2c1ncn2[C@@H]1O[C@H](CO)[C@@H](O)[C@@H]1O
outcome [1]: inactive | outcome [2]: inactive | outcome [9]: inactive | Potency [10]: inactive | Potency [4]: inactive | outcome [5]: inactive | Potency [6]: inactive | outcome [7]: inactive | Potency [8]: inactive

COC(=O)[C@H]1[C@H]2C[C@@H]3c4[nH]c5cc(OC)ccc5c4CCN3C[C@H]2C[C@@H](OC(=O)COc2ccc(OC)cc2)[C@@H]1OC
outcome [1]: inactive | outcome [2]: inactive | outcome [9]: inactive | Potency [10]: inactive | Potency [4]: inactive | outcome [5]: inactive | Potency [6]: inactive | outcome [7]: inactive | Potency [8]: inactive

CCCCCC[C@@H](CCC)C(=O)O
outcome [1]: inactive | outcome [2]: inactive | outcome [9]: inactive | Potency [10]: inactive | Potency [4]: inactive | outcome [5]: inactive | Potency [8]: inactive

CCN1CCCC(OC(=O)C(c2ccccc2)c2ccccc2)C1 (stereo unspecified)
outcome [1]: inactive | outcome [2]: inactive | outcome [9]: inactive | Potency [10]: inactive | Potency [4]: inactive | outcome [5]: inactive | Potency [6]: inactive | outcome [7]: inactive | Potency [8]: inactive

NC(=O)CCCCC1CCSS1 (stereo unspecified)
outcome [1]: inactive | outcome [2]: inactive | outcome [9]: inactive | Potency [10]: inactive | Potency [4]: inactive | outcome [5]: inactive | Potency [6]: inactive | outcome [7]: inactive | Potency [8]: inactive

Nc1cc(C(Cl)=C(Cl)Cl)c(S(N)(=O)=O)cc1S(N)(=O)=O
outcome [1]: inactive | outcome [2]: inactive | outcome [9]: inactive | Potency [10]: inactive | Potency [4]: inactive | outcome [5]: inactive | Potency [6]: inactive | outcome [7]: inactive | Potency [8]: inactive

CCCCCCCCCCCCCCCCCCOCC(O)CO (stereo unspecified)
outcome [1]: inactive | outcome [2]: inactive | outcome [9]: inactive | Potency [10]: inactive | Potency [4]: inactive | outcome [5]: inactive | Potency [6]: inactive | outcome [7]: inactive | Potency [8]: inactive

Cc1nccn1CC1CCc2c(c3ccccc3n2C)C1=O (stereo unspecified)
outcome [1]: inactive | outcome [2]: inactive | outcome [9]: inactive | PLD induction [10]: -0.746% [at 7.66 µM] and -2.67% [at 3.15 µM] | Potency [4]: inactive | outcome [5]: inactive | outcome [7]: inactive | Potency [8]: inactive
